Screening data as filed in PubChem.
Pf apPOL inh = Pf-apPOL inhibitors, biochemical, fluorescence | inhibition, % at 10 µM | Recombinant Pf-apPOL, molecular beacon fluorescence, 1.5 h | 210,000 compounds, 0.25% hits
mHTT CaM bind = mutant huntingtin-calmodulin interaction inhibitors – biochemical, AlphaScreen, primary screen; P42858; AlphaScreen His-mHTT/GST-CaM binding, luminescence; inhibition, % at 15 µM; 190,000 compounds, 3.6% hits; AID 1671202, 2021
Hits are given with their value; n = inactive; x = no result given; ! = a repeat was not active. An excerpt weighted towards active compounds, which were near 3.6% of everything screened. Cut-off read from the data, not from the text of the source: active = inhibition above about 50%; inactive = the rest.

SMILES	Pf apPOL inh	mHTT CaM bind
CCCCOc1ccc(C(=O)Nc2ccc(N3CCCC3=O)cc2)cc1	n	88
Cc1cc(F)c(F)cc1C(=O)Nc1cccc(F)c1	n	n
O=c1nc2s/c(=C\C=C\c3ccccc3)c(=O)n2nc1Cc1ccccc1	n	n
Cc1ccccc1/C=C1\C(=O)Nc2ccc(Cl)cc21	n	85.0
CC(C)CC1C(=O)N(Cc2cn(CC3CCCCC3)nn2)CCS(=O)(=O)N1Cc1ccc(-c2ccncc2)cc1 (stereo not drawn)	n	65
C=CCn1c(N=Cc2ccc(N(C)C)cc2)nc2ccccc21	n	71
c1ccc(-c2csc(NCc3ccco3)n2)nc1	n	99
CC(=O)c1cccc(N2CN=c3s/c(=C\c4cccc([N+](=O)[O-])c4)c(=O)n3C2)c1	n	n
COc1ccc(NC(=O)CSc2nc3[nH]ncc3c(=O)n2-c2ccc(Cl)cc2)c(OC)c1	n	n
COc1cc(-c2nc3ccccc3c(=O)n2C(C)C)cc(OC)c1OC	n	n
COc1ccc(/C=C2\C(=O)c3ccc(C(=O)O)cc3C2=O)cc1OC	n	n
COc1cccc2c1NC(c1ccccc1[N+](=O)[O-])C1CC=CC21 (stereo not drawn)	n	73
O=C(Nc1c2c(nn1-c1cccc(Cl)c1)CS(=O)(=O)C2)c1ccc(Cl)cc1	n	n
O=[N+]([O-])c1cccc(/C=C/c2ccc3ccccc3n2)c1	n	n
Cc1ccc(C)c(S(=O)(=O)N=C2C=C(Nc3ccccc3)C(=O)c3ccccc32)c1	n	89
Cc1ccc(OCc2nc3ccccc3n2C(C)C)cc1	n	n
COCCN1C(=O)c2ccccc2C(C(=O)Nc2ccc(F)cc2)C1c1ccc(F)cc1 (stereo not drawn)	n	n
O=C(c1ccccc1)N1CCN(C(=O)N(c2ccccc2)c2ccccc2)CC1	n	n
COc1ccccc1-c1nc(C2CCN(C(=O)c3cccc(NC(C)=O)c3)CC2)no1	n	n
COc1cccc(-c2oncc2CN2CCN(c3ccccc3)CC2)c1	n	n
COc1nc(N)c(C#N)c(-c2ccc3c(c2)OCO3)c1C#N	n	n
COc1c(S(=O)(=O)N2CCN(C34CC5CC(CC(C5)C3)C4)CC2)ccc(Cl)c1Cl	n	n
CC(=O)c1ccc(-c2cccc([C@H]3[C@@H]4C=CCC[C@@]4(C)C(=O)N3Cc3ccccc3)c2)cc1	n	84.9
CC(C)N1CCC2(CC1)N=C(c1ccc3c(c1)OCO3)CC(c1ccccc1O)N2 (stereo not drawn)	n	n
Cc1ccc(C)c2sc(NC(=O)c3cccc(N4C(=O)CCC4=O)c3)nc12	n	n
SMILES	Pf apPOL inh	mHTT CaM bind
O=C(Cc1ccc(Cl)cc1)Nc1ccccc1NC(=O)Cc1ccc(Cl)cc1	n	n
c1ccc2c(N3CCOCC3)nc(-c3ccncc3)nc2c1	n	61.0!
O=C1C(Nc2cccc(Cl)c2)=C(N2CCCCC2)C(=O)c2ccccc21	n	68.0
O=[N+]([O-])c1cccc(-c2nc3sc(-c4cccc([N+](=O)[O-])c4)nc3s2)c1	n	n
CCNC(=O)c1nc(-c2ccc(C)cc2)n2c1CCCCC2	n	n
NNc1nnc(-c2ccccc2)c2ccccc12	n	68
CCOc1ccc(CN2CCc3nc(Nc4ccc5c(c4)OCO5)ncc3C2)cc1OC	n	n
O=C(/C=C/c1ccc2c(c1)OCO2)Nc1c2c(nn1-c1ccc(F)cc1)CSC2	n	n
O=C(O)CCCN1C(=O)CC(N2C(=O)C(=CC=Cc3ccccc3)SC2=S)C1=O (stereo not drawn)	n	54.1
COc1cccc(C(=O)Nc2c3c(nn2-c2ccc(F)cc2)CSC3)c1	n	n
COc1cc(/C=C2\C(=O)NN(c3ccc(C)c(C)c3)C2=O)cc(OC)c1OC	n	n
CC1=NN2C(=N)/C(=C/c3cn(Cc4ccccc4C)c4ccccc34)C(=O)N=C2S1	n	n
COC(=O)Nc1ccc(S(=O)(=O)N2CCCC(C(=O)Nc3ccc(C)c(Cl)c3)C2)cc1 (stereo not drawn)	n	n
Fc1ccccc1CN1CCOCC1	n	n
Cn1cc(CC(=O)Nc2ccc3cn[nH]c3c2)c2ccccc21	n	n
CCOc1ccccc1/C=C1\C(=O)Nc2ccc(Br)cc21	n	63.0
CC(C)(Oc1ccc(Cl)cc1)C(=O)N1CCN(c2ccc(F)cc2)CC1	n	94
O=C(O)CCCC(=O)Nc1nccs1	n	n
CCOc1ccc(N=C(C)C2=C(O)c3ccccc3C2=O)cc1	n	n
O=C(Nc1ccc(F)c(Cl)c1)c1cc(S(=O)(=O)NCCc2ccccc2)ccc1F	n	76
Cc1nc(-c2nnc(NC(=O)Cn3c(=O)oc4ccccc43)o2)cs1	n	98
Cc1ccccc1NC(=O)CN1CCC(c2nc(-c3ccccc3Cl)no2)CC1	n	n
Fc1ccc(C2CC(c3ccc(Cl)cc3)Nc3ncnn32)cc1 (stereo not drawn)	n	58
